# Laboratory results taken from the supplement of paper PMC6555819.
# Key:
# Experiment in all cases: PBM binding z-score (relative to random genomic background probes); higher = stronger binding; sequences stand for … in GC…GCGATTGACAGCGTAGAATGAAGG
# [1] = test system: FXR:RXRa (NR concentration 270 nM, RXRa partner concentration 90 nM)
# Procedure, shortened: (§1)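 Custom Agilent 4×180K protein-binding microarrays carried double-stranded probes, each with a 34-nt variable region. These regions held direct-repeat seeds, single-nucleotide variants, half-site ablations and random human genomic background sequences. Ligand-free nuclear receptor dimers were incubated on the arrays for 1 h, antibodies against each partner (one per run) detected binding, and scanned fluorescence was regression-normalized. Binding z-scores take the random background probes as reference.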
# [2] = test system: LXRa:RXRa (NR concentration 270 nM, RXRa partner concentration 90 nM)
# Procedure, shortened: as §1
# [3] = test system: LXRa homodimer (NR concentration 270 nM)
# Procedure, shortened: as §1
# [4] = test system: LXRb:RXRa (NR concentration 270 nM, RXRa partner concentration 90 nM)
# Procedure, shortened: as §1
# [5] = test system: LXRb homodimer (NR concentration 270 nM)
# Procedure, shortened: as §1
# [6] = test system: PPARa:RXRa (NR concentration 270 nM, RXRa partner concentration 90 nM)
# Procedure, shortened: as §1
# [7] = test system: PPARg:RXRa (NR concentration 180 nM, RXRa partner concentration 90 nM)
# Procedure, shortened: as §1
# [8] = test system: PPARg:RXRa 270nM:90nM, anti-RXR (NR concentration 270 nM, RXRa partner concentration 90 nM)
# Procedure, shortened: as §1
# [9] = test system: PPARg:RXRa 30nM:10nM, anti-RXR (NR concentration 30 nM, RXRa partner concentration 10 nM)
# Procedure, shortened: as §1
# [10] = test system: PPARg:RXRa 90nM:30nM, anti-RXR (NR concentration 90 nM, RXRa partner concentration 30 nM)
# Procedure, shortened: as §1
# [11] = test system: PPARg:RXRa DBDmut IVT, anti-RXR (DBD mutation: RXRa K156A/R161A, NR concentration 270 nM, RXRa partner concentration 90 nM)
# Procedure, shortened: as §1
# [12] = test system: PPARg:RXRa IVT, anti-PPARg (NR concentration 270 nM, RXRa partner concentration 90 nM)
# Procedure, shortened: as §1
# [13] = test system: PPARg DBDmut:RXRa IVT, anti-PPARg (DBD mutation: PPARg1 K132A/R137A, NR concentration 270 nM, RXRa partner concentration 90 nM)
# Procedure, shortened: as §1
# [14] = test system: PPARg DBDmut IVT, anti-PPARg (DBD mutation: PPARg1 K132A/R137A, NR concentration 270 nM)
# Procedure, shortened: as §1
# [15] = test system: PPARg homodimer (NR concentration 180 nM)
# Procedure, shortened: as §1
# [16] = test system: PXR:RXRa (NR concentration 270 nM, RXRa partner concentration 90 nM)
# Procedure, shortened: as §1
# [17] = test system: PXR homodimer (NR concentration 270 nM)
# Procedure, shortened: as §1
# [18] = test system: RARa:RXR (NR concentration 270 nM, RXRa partner concentration 90 nM)
# Procedure, shortened: as §1
# [19] = test system: RARa homodimer (NR concentration 270 nM)
# Procedure, shortened: as §1
# [20] = test system: RARb:RXRa (NR concentration 270 nM, RXRa partner concentration 90 nM)
# Procedure, shortened: as §1
Sequence,PBM binding z-score [1],PBM binding z-score [2],PBM binding z-score [3],PBM binding z-score [4],PBM binding z-score [5],PBM binding z-score [6],PBM binding z-score [7],PBM binding z-score [8],PBM binding z-score [9],PBM binding z-score [10],PBM binding z-score [11],PBM binding z-score [12],PBM binding z-score [13],PBM binding z-score [14],PBM binding z-score [15],PBM binding z-score [16],PBM binding z-score [17],PBM binding z-score [18],PBM binding z-score [19],PBM binding z-score [20]
GCTAGCAGGCCCTTTGGGTCACTCAATGACGGGC,-0.0163,-0.0683,-0.519,-0.325,-1.53,0.647,0.157,0.373,-0.568,0.116,-0.306,0.697,-0.724,-0.795,-0.401,-0.203,-0.555,0.51,-0.612,0.879
ACAGATAGGTGATGAAGGTAACTCAGGCTATCAT,-0.192,-0.132,-0.27,-0.29,-0.768,0.548,0.643,0.541,0.412,0.624,0.825,0.996,0.38,0.000268,0.111,0.00334,-0.296,0.286,0.188,0.11
CAAACTAGGTCACCGGAAGGTTAAAGTCCGCATG,5.17,4.53,1.89,3.61,0.743,5.67,9.32,7.58,5.78,7.27,8.22,9.06,2.44,1.44,3.7,3.98,0.858,5.18,0.971,4.78
CCTCGGAGGACAGAAGCTCAGAGCTGTCCGCTTT,-0.605,-0.517,-0.873,-1.16,-0.889,-1.83,-0.876,-1.61,-1.52,-1.69,-0.36,-1.19,-1.19,-2.47,-1.01,-1.09,-1.12,-1.41,-0.553,0.0741
CAAACTAGGTCAAGGTTAAAGTCGGTTTGTGCCA,4.21,3.75,1.17,2.93,0.57,5.22,9.29,8.04,6.64,9.18,8.28,8.73,1.13,0.568,2.77,3.05,0.428,3.41,0.337,4.2
TAGCCTAGGTCAGATCGGGCCAGCATACGCTATA,2.37,0.982,-0.589,0.386,-0.807,1.52,0.739,0.901,-0.0521,0.135,0.377,1.4,-0.988,-0.801,0.0554,0.945,-0.628,1.3,-0.92,3.09
CCGACTGGGGCAAAGTTTACCATACTCAGTACGA,-0.248,0.0946,-0.139,0.553,-0.586,3.67,8.3,7.72,6.38,8.55,4.45,4.71,-0.8,-0.571,0.875,0.182,0.0528,0.465,-0.24,1.41
